From PubChem
SMARCA2 activ – SMARCA2 function activation, primary screen; MG213 cells, MMTV-luciferase reporter, dexamethasone, overnight; activation, % at 9.1 µM; 370,000 tested, 1% active; AID 652017; in the data active = activation above about 7.8%
MITF TRPM1 HTS – activators of MITF-driven TRPM1 promoter activity in SK-MEL-5 cells; 300,000 tested, 0.75% active; SK-MEL-5 TRPM1-promoter luciferase, 24 h; % of positive control, neutral wells = 0; activation, % at 12.5 µM; AID 588334;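 active = mean activation of at least 80% with every replicate also reaching 80%; inconclusive = mean reaches 80% but some replicate falls short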
Wnt bcat act – activates Wnt/beta-catenin signaling in a reporter cell assay. activator, plate reader. 300,000 tested, 1.2% active. AID 743398. activation, % at 9.35 µM; in the data active = activation above about 30%, passing the limit was not always enough; inconclusive = no clear call, values can overlap the other calls
HSF1 activator – increases HSF-1 driven luciferase reporter signal | NIH3T3-HGL HSF-1 luciferase reporter, MG132, 8 h; 100% = twice DMSO control signal | 300,000 tested, 1.7% active | AID 504408 | activation, % at 9 µM;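 active = mean replicate activation of at least 50% with a set share of replicates each reaching 50%; inconclusive = only one of those two conditions met; inactive = mean below 50% and too few replicates reaching it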
HSF1 inh – HSF1 inhibition. AID 2098. NIH3T3-HGL HSE-luciferase, MG132-induced, luminescence 8 h; active compounds read low. 300,000 tested, 0.77% active. activity change, negative = inhibition, % at 7.5 µM (by protocol);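 active = more than half of replicate wells show activity change below -50%, luminescence cut by over half; inconclusive = some wells, but at most half, below -50%; inactive = no replicate well below -50%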;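 note: luciferase reports HSF-1 transcriptional activity via heat shock element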
esBAF inh – blocks esBAF chromatin remodeling in mouse ES cells | 350,000 tested, 2% active | Bmi1-luciferase knock-in reporter, 24 h; 100% = twice the neutral-well signal | reporter increase, % at 12.5 µM; in the data active = activation above about 40%; inconclusive = no clear call, values can overlap the other calls;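 note: a rise in the Bmi1 reporter signal indicates esBAF inhibition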
SMARCA2 conf – confirmation of SMARCA2 (BRM) function activators; 3,500 tested, 30% active; MG213 cells, MMTV-luciferase with dexamethasone, luminescence, overnight; MG213 cells expressing E1A, Rb sequestered; DMSO wells 0%, reference activator 100%; shares compounds with SMARCA2 activ; activation, % at 9.1 µM; AID 652260;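 active = activation above its plate's cutoff, the mean activation of tested wells plus 3 SD, cut at about 7.9% in these data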
VP16 Luc act – GAL4-VP16 reporter activation counter-screen; shares compounds with SMARCA2 activ; HEK293 GAL4-VP16 pG5luc reporter, luciferase luminescence; scaled: DMSO wells 0%, SAHA wells 100%; activation, % at 9.1 µM; 3,500 tested, 41% active;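 active = activation above the solvent-only control well mean plus 3 SD, averaged across control plates, cut at about 5.2% in these data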
Numbers stand for hits; 0 = inactive; ? = inconclusive; - = no result given. Most compounds without a hit are left out; they make up all but 4.3% or so of the library.

SMILES	SMARCA2 activ	MITF TRPM1 HTS	Wnt bcat act	HSF1 activator	HSF1 inh	esBAF inh	SMARCA2 conf	VP16 Luc act
C[C@H]1CN([C@@H](C)CO)C(=O)Cc2cc(NC(=O)Nc3ccc(F)cc3)ccc2O[C@@H]1CN(C)Cc1ccccc1	-	-	-	-	-	0	-	-
COC1=C(c2ccccc2)C(=O)c2ccccc2C1=O	0	0	0	0	0	-	-	-
C[C@@H]1CCCCO[C@H](CN(C)Cc2ccc(C(=O)O)cc2)[C@H](C)CN([C@@H](C)CO)C(=O)c2cc(NC(=O)NC3CCCCC3)ccc2O1	-	-	-	-	-	0	-	-
CCC(C)c1ccc(NC(=O)c2cccnc2)cc1 (stereo unspecified)	9.8	89.0	-	0	0	50.3	8.2	12.4
C/C=C/c1ccc([C@@H]2[C@@H](CO)N(C(C)=O)[C@H]2CNC(=O)CC2CC2)cc1	-	-	-	-	-	0	-	-
COc1ccccc1-c1cn(CC[C@H]2CC[C@H](NC(=O)c3cnccn3)[C@@H](CO)O2)nn1	-	-	-	-	-	0	-	-
COc1ccc(Cn2c(O)c(C=Nc3ccc(O)cc3)c3ccccc3c2=O)cc1	0	0	0	0	0	-	-	-
CN(CCO)c1c2c(nc3cc(-c4cccc(F)c4)nn13)CCCC2	13	-	40	0	0	0	11	18
CC1CCc2nn(CC(=O)NCCCN3CCCC3=O)cc2C1 (stereo unspecified)	8.7	-	0	0	0	0	0	0
COc1ccc(/C=C/c2noc(-c3ccccc3O)n2)cc1	8.6	97.6	-	0	0	-	0	7.0
C[C@H]1CN([C@@H](C)CO)C(=O)c2cc(C#CC3CCCCC3)cnc2O[C@@H]1CN(C)S(=O)(=O)c1ccccc1	-	-	-	-	-	0	-	-
CCN(CC)CCC(=O)Nc1cccc2c1C(=O)c1ccccc1C2=O	33	-	0	0	0	0	95	0
Cc1nc(NC(=O)c2ccc3c(c2)OCO3)ccc1Br	8.6	129	0	0	0	-	0	14
CCOc1ccc(NC(=O)c2ccc(NC(=O)c3ccccc3Br)cc2)cc1	0	0	0	-	-	0	-	-
O=S(=O)(Nc1cccnc1)c1cccc(C(F)(F)F)c1	0	0	-	0	0	0	-	-
COC(=O)/C(=C1/Oc2cc(C)oc(=O)c2S1)C(F)(F)F	9.1	0	0	0	-79	0	0	0
C/C(N)=C(/C#N)C(=O)CSc1cc(C)c2cc(C)cc(C)c2n1	8.5	0	0	0	0	0	0	0
Oc1ccc(/C=N/Nc2ccnc3cc(Cl)ccc23)c(O)c1	15	0	0	100	0	0	18	0
C[C@@H]1CN([C@@H](C)CO)C(=O)c2cc(N(C)C)ccc2O[C@H]1CN(C)Cc1ccncc1	-	-	-	-	-	0	-	-
C/C(=N\OC(=O)NC(C)C)c1sc(-c2ccc(Cl)cc2)nc1C	0	0	0	?	0	0	-	-
C[C@H](CO)N1C[C@H](C)[C@@H](CN(C)C(=O)Nc2cccc3ccccc23)Oc2ccc(NC(=O)C3CCCCC3)cc2CC1=O	-	-	-	-	-	0	-	-
O=C(c1cc2c(c(-c3cccc(-c4ccncc4)c3)n1)[C@@H](CCO)N(C(=O)c1ccc3c(c1)OCO3)C2)N1CCOCC1	8.1	-	0	-	-	-	9.2	0
CCn1c(=O)cc(SCC(=O)Nc2ccc(OC)c(OC)c2)c2ccccc21	0	-	-	0	0	0	-	-
Cc1ccc(S(=O)(=O)Nc2ccc3c(c2)C(=O)N([C@@H](C)CO)C[C@@H](C)[C@H](CN(C)CC2CCCCC2)O3)cc1	-	-	-	-	-	0	-	-
O=C(NCc1ccc2c(c1)OCO2)c1ccc(S(=O)(=O)C(F)F)cc1	0	0	0	0	0	0	-	-
SMILES	SMARCA2 activ	MITF TRPM1 HTS	Wnt bcat act	HSF1 activator	HSF1 inh	esBAF inh	SMARCA2 conf	VP16 Luc act
O=C(CSc1ccc(-c2cccs2)nn1)N1CCCCCC1	13.0	0	-	0	0	50.0	0	5.7
CC(=O)NCCc1nc2ccccc2n1CCOc1ccccc1	0	0	0	0	0	-	-	-
CC(=O)Nc1ccc2c(c1)C(=O)c1ccccc1C2=O	9.4	-	-	0	0	0	19	11
COc1ccc(C2=Nc3ccccc3N(C(=O)c3ccncc3)C2C(=O)NC(C)(C)C)cc1 (stereo unspecified)	16	-	0	-	-	-	0	0
CCCNC(=O)N[C@@H]1CC[C@@H](CC(=O)NC2CCCCC2)O[C@@H]1CO	-	-	-	-	-	0	-	-
CCOC(=O)CSC1=NC(=O)/C(=C\c2ccc(Cl)cc2)S1	9.3	0	-	?	0	0	0	0
CCS(=O)(=O)c1ccc(O)c(NC(=O)COc2ccc(OC)cc2)c1	8.1	0	-	0	0	0	0	0
Cc1ccc(C(=O)Nc2nc3ccccc3c(=O)s2)cc1	17	0	0	0	0	0	0	6.3
CN(C)CCN(C(=O)/C=C/c1cccs1)c1nc2c(F)cc(F)cc2s1	23	0	0	0	0	-	23	0
NNc1nc2c(-c3ccc(Cl)cc3)nnn2c2ccccc12	8.4	0	0	73	0	-	0	11
CCCC(=O)Nc1ccc2c(c1)OC[C@@H](C)N(CCC(F)(F)F)C[C@@H](C)[C@@H](OC)CN(C)C2=O	-	-	-	-	-	0	-	-
O=C(C[C@@H]1C=C[C@H](NC(=O)C2CC2)[C@H](CO)O1)NCc1ccccc1Cl	-	-	-	-	-	0	-	-
COc1cc(/C=C/c2ccc3cccc(O)c3n2)cc(Cl)c1OC	12	0	47	72	0	0	0	34
COc1ccc(C2=Nn3c(nnc3-c3ccccc3C(F)(F)F)SC2)cc1OC1CCOC1 (stereo unspecified)	8.4	0	0	-	-	0	16	5.9
C[C@@H]1CN([C@@H](C)CO)C(=O)c2cc(-c3ccc(F)cc3)cnc2O[C@@H]1CN(C)C(=O)c1ccccc1F	-	-	-	-	-	0	-	-
N#Cc1cccc(NCC(=O)Nc2ccc3c(c2)OCCO3)c1	9.8	0	0	68	0	-	0	0
O=[N+]([O-])c1nn(-c2ccccc2)n(O)c1=NCCc1ccccc1	11	0	-	0	0	-	0	0
CN(C(=O)C1CCC(=O)N(Cc2cccc(F)c2)C1)C1CCCCC1 (stereo unspecified)	9.1	97.8	43.8	0	0	96.7	10.9	12.6
O=C1NC(=Nc2ccccc2)S/C1=C\c1cccs1	12.6	0	0	0	0	-	15.3	6.8
CCC(=O)NCCc1c[nH]c2ccccc12	0	0	0	0	0	0	-	-
S=c1[nH]nc(-c2ccc(Cl)cc2Cl)n1-c1ccccc1	16	0	0	0	0	?	0	6.4
